This is an account of results in PubChem BioAssay (NCI).

About 83,000 compounds went through this panel and 20% of them were active in at least one assay; those are over-represented in the sample as a whole.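 The endpoint reported here, percent growth, reads 100 for growth as untreated, 0 for no net growth and -100 for all cells dead.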 Values without a mark were called inactive. Active and inactive are the calls of the source.

The subject of this experiment is CCRF-CEM leukemia. The experiment in a line: NCI-60 one-dose screen, 48 h (100 = growth as untreated, 0 = no growth, -100 = all killed). The settings on record: 10 µM unless noted. As for the experimental part:
Growth inhibition of the CCRF-CEM human tumor cell line is measured as a screen for anti-cancer activity. Cells are grown in 96 well plates and exposed to the test compound for 48 hours. Compounds are tested at a single concentration, which is 10^-5 M for most compounds. The reported endpoint is percent growth (GI% or GIPRCNT), where numbers from 0 - 100% represent growth inhibition, and numbers from -100% - 0 represent cell death. For example, a value of 40 represents 60% growth inhibition. A value of 0 means no net growth occurred over the course of the experiment. A value of -40 indicates 40% of cells at the beginning of the experiment died by the end of the experiment. A value of -100 means all cells are dead at the end of the experiment.
NCI-60 Human Tumor Cell Lines Screen was performed using the standard one-dose NCI protocol, which is described in more detail at https://dtp.cancer.gov/discovery_development/nci-60/default.htm.
Compounds with GIPRCNT values below 10 were considered active. Activity score was based on GIPRCNT using the following formula: […]
Score is 0 for GIPRCNT values of 100 or above, 50 for GIPRCNT values of 0, and 100 for GIPRCNT values of -100.
As for `Nc1cc(-c2nc3sccn3c2-c2ccnc(NCCCNS(=O)(=O)c3ccc(F)cc3)n2)ccc1F`, the growth was 21.2%. Under `NC1=CSC2=N/C(=C\c3ccc(Cl)cc3)C(=O)N12` stands -13.5% (active); under `CC(C)c1c(C(=O)Nc2ccccc2)c(-c2ccccc2)c(-c2ccc(F)cc2)n1CC[C@@H]1CC=CC(=O)O1`, -29.1% (active); under `CCN(CC)Cc1cc(Nc2c3ccc(Cl)cc3nc3c(C)cccc23)ccc1O`, 4.19% (active). Under `CCOc1ccc(Nc2nc(-c3c(C)nc4ncccn34)cs2)cc1` stands -4.93% (active). Under `Cc1ccc2cnc(N)c(C#Cc3cncc(C(=O)Nc4ccc(CN5CCN(C)CC5)c(C(F)(F)F)c4)c3)c2c1` stands -45% (active); under `O=S(=O)(Nc1ccc(Cl)cc1Cl)c1ccc(-c2cnc(C3CC3)o2)cc1`, 18.6%. On to `CC(C)n1cc2c(N)ncnc2n1`, for which the growth is 109%. Under `COc1cc(NCCCCCN=C(N)NC(N)=NC(C)C)c2ncccc2c1` stands 25.3%; under `COc1cc(/C=N\NC(=O)CN2CCN(c3cc4c(cc3F)c(=O)c(C(=O)N/N=C/c3ccc(O)c(OC)c3)cn4C3CC3)CC2)ccc1O`, 18.9%.

For `NC(=S)N/N=C/c1cc(-c2cccc(N)c2)ccn1`, the growth was 6.08% (active). In the case of `C/C(=C(/c1ccc(O)cc1)c1ccc(OCCN(C)C)cc1)c1ccccc1` it was 94.3%. Under `CN1CCN(Cc2ccc(NC(=O)c3[nH]ncc3Nc3ncnc4c3CCC4)cc2)CC1` stands 11.1%; under `O=C1c2ccccc2-c2nccc3cc(Cl)nc1c23`, 19.4%; under `C=C1CC2(OC1=O)C(=O)N(CCCCCCCCCCCCN1C(=O)C3(CC(=C)C(=O)O3)c3ccccc31)c1ccccc12` (stereo not given), 4.77% (active).

Take `O=C1Nc2c(ccc(Cl)c2Cl)/C1=C/c1cc(Br)c(O)c(Br)c1`: the growth was 69%.

Take `C/C=C/C(N)=O`: the growth is 35.6%. In the case of `CCCCCCCCCCNC(=O)CCl` it was 57.8%; in that of `COC1C/C(=N\O)C2OC(c3ccccc3)OCC2O1` (stereo not given), 96.1%; in that of `CN1CCN(Cc2ccc(NC(=O)c3cncc(C#Cc4cnc(N)c5cccnc45)c3)cc2C(F)(F)F)CC1`, 16.9%. Under `O=S(=O)(NCCCNc1cc(-c2cn(-c3ccccc3)nc2-c2cccc(O)c2)ccn1)c1ccccc1` stands 38.5%. As to `OC(c1cccc(C(F)(F)F)c1)c1cnccc1NC1CCCCCC1` (stereo not given), the growth is 30.5%.

As to `COc1cc(C2CC(=O)c3c(C)nn(-c4nc5ccccc5[nH]4)c3C2)cc(OC)c1OC` (stereo not given), the growth is 104%.

On to `CC[C@H](CO)Nc1nc(NCc2ccccc2)n2ncc(C(C)C)c2n1`, for which the growth was -0.868% (active).

Turning to `COc1ccc(C2Nc3ccccc3-n3cccc32)cc1` (stereo not given), the growth is 104%. Under `COc1cc(NC(N)=NCC(C)(C)COc2ccc(C(F)(F)F)cc2)cnc1C#N` stands 56%; under `COc1cc(C2CC(=O)Nc3c2c(C)nn3-c2nc3ccccc3[nH]2)cc(OC)c1OC` (stereo not given), 32%. In the case of `COc1ccc(-c2cn3c(-c4ccc(OC)cc4)cnc3c(Oc3ccc4c(C)cc(=O)oc4c3)n2)cc1` it was 93.2%; in that of `CCCCN(CC)CCCCCCCCCCN1CCCc2cc(OC)ccc21`, 7.28% (active). In the case of `O=C1C[C@H](N2C(=O)c3ccccc3S2(=O)=O)C2CO[C@@H]1O2` it was 4.58% (active); in that of `CCCCCCCCCCCCCCCC[N+]1(CC)CCCC1`, -67% (active); in that of `Cc1ccc(SCN2CCN(c3cccc(Cl)c3)CC2)cc1`, 38.7%. In the case of `CC[n+]1ccc2c(c1)C(=O)c1nccc3c1c-2nc1ccccc13`, the growth was 0.574% (active). In the case of `O=c1[nH]c(-c2ccccn2)nc2sc3c(c12)CCCCC3` it was 26.7%; in that of `COC(=O)C12C3C(=O)N(c4ccc(OC)cc4)C(=O)C3C(c3cn(-c4ccccc4)nc3C)N1[C@H](c1cn(-c3ccccc3)nc1C)[C@@H]1C(=O)N(c3ccc(OC)cc3)C(=O)[C@@H]12` (stereo not given in full), 104%. Under `O=[N+]([O-])c1cccc(-c2nc3sccn3c2-c2ccnc(NCCCNS(=O)(=O)c3ccc(Br)cc3)n2)c1` stands 18.6%; under `O=C(NCc1cccc(C(F)(F)F)c1)[C@H](CCC(=O)N1CCN(C2CCCCC2)CC1)N1C(=O)[C@@H](N2C(=O)OC[C@@H]2c2ccccc2)[C@H]1/C(Cl)=C/c1ccccc1`, 33.9%.

Turning to `CCN(CC)CC#CCOC(=O)[C@]1(C)CCC[C@@]2(C)[C@H]1CC(C=O)=C1C=C(C(C)C)CC[C@@H]12`, the growth is 50.4%.

Regarding `O=C1/C(=C/c2ccc(F)cc2)CN(C(=O)CCN2CCC(=NO)CC2)C/C1=C\c1ccc(F)cc1`, the growth was -18.3% (active).

With `Cc1csc2ccc(Cl)cc12`, the growth is 108%.
